# Laboratory results as given in ChEMBL document CHEMBL1961873, “Compounds: GSK PKIS; Assays: Nanosyn kinase panel” (2012).
# What was measured:
# [1] = target: Sphingosine kinase 1 (Homo sapiens) (UniProt Q9NYA1); details: at 1 µM;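 further: mean SPHK1 inhibition value reported from the GSK PKIS kinase panel screen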
# [2] = target: T1, Sphingosine kinase 2 (Homo sapiens) (UniProt Q9NRA0); details: at 0.1 µM
# T1 sequence (whole entry): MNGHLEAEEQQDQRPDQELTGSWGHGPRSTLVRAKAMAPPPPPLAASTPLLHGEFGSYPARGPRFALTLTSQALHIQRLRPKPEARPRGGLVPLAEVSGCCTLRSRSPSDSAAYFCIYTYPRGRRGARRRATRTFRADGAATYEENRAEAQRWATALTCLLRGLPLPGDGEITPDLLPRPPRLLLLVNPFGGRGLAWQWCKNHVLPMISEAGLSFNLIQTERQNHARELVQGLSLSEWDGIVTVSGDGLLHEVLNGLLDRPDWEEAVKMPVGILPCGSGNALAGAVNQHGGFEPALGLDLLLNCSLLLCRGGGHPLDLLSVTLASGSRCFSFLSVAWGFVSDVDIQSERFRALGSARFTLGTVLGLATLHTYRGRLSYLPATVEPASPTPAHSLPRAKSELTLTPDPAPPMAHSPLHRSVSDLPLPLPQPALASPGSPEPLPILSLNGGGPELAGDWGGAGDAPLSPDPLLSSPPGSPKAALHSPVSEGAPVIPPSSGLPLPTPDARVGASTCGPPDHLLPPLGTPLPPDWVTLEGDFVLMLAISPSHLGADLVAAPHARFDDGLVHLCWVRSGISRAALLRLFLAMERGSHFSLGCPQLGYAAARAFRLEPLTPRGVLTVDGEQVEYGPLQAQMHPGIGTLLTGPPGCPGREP
# [3] = target: T1, Sphingosine kinase 2 (Homo sapiens); details: at 1 µM
# [4] = target: Casein kinase II subunit alpha (Homo sapiens) (UniProt P68400); details: at 0.1 µM
# [5] = target: Casein kinase II subunit alpha (Homo sapiens) (UniProt P68400); details: at 1 µM
# [6] = target: T2, Inhibitor of nuclear factor kappa-B kinase subunit alpha (Homo sapiens) (UniProt O15111); details: at 0.1 µM
# T2 sequence (whole entry): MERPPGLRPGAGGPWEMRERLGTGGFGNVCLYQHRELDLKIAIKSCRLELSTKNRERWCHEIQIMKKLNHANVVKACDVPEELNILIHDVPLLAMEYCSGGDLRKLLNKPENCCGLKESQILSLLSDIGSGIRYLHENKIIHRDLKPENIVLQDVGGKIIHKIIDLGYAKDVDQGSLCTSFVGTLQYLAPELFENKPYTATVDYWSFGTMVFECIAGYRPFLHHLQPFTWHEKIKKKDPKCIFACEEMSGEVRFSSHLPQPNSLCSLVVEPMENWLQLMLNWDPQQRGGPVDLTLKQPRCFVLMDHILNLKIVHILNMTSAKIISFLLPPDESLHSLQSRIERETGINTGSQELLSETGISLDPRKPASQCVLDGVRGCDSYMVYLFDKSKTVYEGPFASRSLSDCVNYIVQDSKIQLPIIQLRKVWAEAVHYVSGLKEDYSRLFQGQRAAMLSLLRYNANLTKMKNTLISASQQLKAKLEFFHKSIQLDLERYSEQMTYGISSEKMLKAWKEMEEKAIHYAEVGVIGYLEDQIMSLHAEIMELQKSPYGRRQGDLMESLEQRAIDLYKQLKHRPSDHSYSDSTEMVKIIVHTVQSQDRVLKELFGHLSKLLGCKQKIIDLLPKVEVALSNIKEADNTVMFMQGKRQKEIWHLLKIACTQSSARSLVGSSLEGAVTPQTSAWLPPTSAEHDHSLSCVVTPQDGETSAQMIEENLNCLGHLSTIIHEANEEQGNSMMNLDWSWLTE
# [7] = target: T2, Inhibitor of nuclear factor kappa-B kinase subunit alpha (Homo sapiens); details: at 1 µM
# [8] = target: T3, Inhibitor of nuclear factor kappa-B kinase subunit beta (Homo sapiens) (UniProt O14920); details: at 0.1 µM
# T3 sequence (whole entry): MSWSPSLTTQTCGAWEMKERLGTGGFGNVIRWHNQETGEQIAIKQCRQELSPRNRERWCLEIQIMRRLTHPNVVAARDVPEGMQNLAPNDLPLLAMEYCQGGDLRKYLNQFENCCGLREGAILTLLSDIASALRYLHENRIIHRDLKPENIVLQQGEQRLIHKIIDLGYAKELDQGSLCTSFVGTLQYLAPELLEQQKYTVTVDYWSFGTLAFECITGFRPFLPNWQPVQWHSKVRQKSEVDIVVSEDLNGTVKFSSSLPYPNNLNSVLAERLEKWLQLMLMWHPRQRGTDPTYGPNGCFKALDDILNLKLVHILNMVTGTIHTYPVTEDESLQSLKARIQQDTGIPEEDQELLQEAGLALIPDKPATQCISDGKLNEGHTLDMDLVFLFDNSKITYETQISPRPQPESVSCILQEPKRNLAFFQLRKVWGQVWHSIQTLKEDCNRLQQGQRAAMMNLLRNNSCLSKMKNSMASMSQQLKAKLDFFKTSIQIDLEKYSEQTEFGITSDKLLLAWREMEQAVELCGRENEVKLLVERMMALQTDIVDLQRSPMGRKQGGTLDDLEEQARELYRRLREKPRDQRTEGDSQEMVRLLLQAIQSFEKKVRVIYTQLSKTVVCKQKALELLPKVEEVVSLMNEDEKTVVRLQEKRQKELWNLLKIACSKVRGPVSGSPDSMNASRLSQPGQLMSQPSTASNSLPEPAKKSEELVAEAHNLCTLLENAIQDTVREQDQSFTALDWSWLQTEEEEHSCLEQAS
# [9] = target: T3, Inhibitor of nuclear factor kappa-B kinase subunit beta (Homo sapiens); details: at 1 µM
# [10] = target: T4, Inhibitor of nuclear factor kappa-B kinase subunit epsilon (Homo sapiens) (UniProt Q14164); details: at 0.1 µM
# T4 sequence (whole entry): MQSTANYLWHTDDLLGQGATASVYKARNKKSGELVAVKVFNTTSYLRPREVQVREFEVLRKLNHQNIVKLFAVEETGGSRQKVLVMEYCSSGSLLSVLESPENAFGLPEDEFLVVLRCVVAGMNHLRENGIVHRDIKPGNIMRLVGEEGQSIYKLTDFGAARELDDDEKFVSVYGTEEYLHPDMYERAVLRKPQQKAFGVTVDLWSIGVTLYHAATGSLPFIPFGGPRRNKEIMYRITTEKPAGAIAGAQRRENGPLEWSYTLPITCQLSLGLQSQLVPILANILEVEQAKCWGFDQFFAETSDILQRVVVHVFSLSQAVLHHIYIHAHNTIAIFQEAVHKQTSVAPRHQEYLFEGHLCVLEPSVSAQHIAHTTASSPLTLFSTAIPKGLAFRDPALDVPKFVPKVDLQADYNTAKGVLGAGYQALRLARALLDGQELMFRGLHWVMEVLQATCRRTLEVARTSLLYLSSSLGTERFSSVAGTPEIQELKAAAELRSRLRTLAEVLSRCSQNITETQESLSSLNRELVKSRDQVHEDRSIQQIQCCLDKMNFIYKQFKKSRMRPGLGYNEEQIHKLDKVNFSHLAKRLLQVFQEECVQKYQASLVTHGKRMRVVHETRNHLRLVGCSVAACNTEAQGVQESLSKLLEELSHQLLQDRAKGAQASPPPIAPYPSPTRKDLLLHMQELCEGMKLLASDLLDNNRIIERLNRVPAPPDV
# [11] = target: T4, Inhibitor of nuclear factor kappa-B kinase subunit epsilon (Homo sapiens); details: at 1 µM
# [12] = target: T5, Serine/threonine-protein kinase Nek1 (Homo sapiens) (UniProt Q96PY6); details: at 0.1 µM
# T5 sequence (whole entry): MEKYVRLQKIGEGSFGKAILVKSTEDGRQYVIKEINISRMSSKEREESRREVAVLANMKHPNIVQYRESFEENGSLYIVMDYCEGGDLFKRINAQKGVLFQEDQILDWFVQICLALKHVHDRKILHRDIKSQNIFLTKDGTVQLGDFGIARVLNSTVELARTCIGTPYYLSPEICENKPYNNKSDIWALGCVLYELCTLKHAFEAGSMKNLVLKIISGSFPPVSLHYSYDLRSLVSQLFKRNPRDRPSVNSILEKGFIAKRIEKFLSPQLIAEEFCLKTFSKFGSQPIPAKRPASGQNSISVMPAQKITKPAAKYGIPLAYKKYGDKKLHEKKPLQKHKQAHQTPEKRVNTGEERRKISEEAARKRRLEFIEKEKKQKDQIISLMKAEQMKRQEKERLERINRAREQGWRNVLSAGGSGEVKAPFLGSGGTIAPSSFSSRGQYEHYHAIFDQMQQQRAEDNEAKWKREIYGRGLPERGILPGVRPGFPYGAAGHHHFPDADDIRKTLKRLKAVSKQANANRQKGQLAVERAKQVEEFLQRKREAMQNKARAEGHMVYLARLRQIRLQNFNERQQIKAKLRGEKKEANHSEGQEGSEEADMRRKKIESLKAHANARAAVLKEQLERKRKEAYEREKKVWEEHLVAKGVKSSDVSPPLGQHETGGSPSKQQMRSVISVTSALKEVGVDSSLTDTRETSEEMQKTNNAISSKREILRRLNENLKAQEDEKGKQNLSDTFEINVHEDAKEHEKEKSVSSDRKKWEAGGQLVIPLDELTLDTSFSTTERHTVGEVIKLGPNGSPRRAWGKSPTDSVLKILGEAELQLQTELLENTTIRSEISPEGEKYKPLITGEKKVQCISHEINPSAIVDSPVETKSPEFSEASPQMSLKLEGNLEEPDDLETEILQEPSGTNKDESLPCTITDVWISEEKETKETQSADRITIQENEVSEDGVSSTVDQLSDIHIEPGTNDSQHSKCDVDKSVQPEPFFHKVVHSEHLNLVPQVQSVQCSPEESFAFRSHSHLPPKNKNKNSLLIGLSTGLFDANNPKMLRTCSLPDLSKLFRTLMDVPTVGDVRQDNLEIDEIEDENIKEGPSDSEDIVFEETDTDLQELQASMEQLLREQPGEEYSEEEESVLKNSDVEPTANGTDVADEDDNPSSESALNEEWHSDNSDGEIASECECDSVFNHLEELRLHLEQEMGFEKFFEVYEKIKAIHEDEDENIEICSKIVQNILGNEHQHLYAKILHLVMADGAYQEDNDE
# [13] = target: T5, Serine/threonine-protein kinase Nek1 (Homo sapiens); details: at 1 µM
# [14] = target: T6, Serine/threonine-protein kinase Nek2 (Homo sapiens) (UniProt P51955); details: at 0.1 µM
# T6 sequence (whole entry): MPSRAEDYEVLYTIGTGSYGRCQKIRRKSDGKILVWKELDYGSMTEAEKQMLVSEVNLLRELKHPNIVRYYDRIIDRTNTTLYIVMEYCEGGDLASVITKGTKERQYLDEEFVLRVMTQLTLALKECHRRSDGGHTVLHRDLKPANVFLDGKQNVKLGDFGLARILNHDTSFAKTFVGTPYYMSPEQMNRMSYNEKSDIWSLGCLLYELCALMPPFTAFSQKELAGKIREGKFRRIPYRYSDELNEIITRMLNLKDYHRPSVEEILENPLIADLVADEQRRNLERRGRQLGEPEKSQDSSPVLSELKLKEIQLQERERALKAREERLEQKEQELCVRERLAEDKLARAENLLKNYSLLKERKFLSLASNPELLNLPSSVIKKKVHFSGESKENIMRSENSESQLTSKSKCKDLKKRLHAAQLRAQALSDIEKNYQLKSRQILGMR
# [15] = target: T6, Serine/threonine-protein kinase Nek2 (Homo sapiens); details: at 1 µM
# [16] = target: Serine/threonine-protein kinase Nek6 (Homo sapiens) (UniProt Q9HC98); details: at 0.1 µM
# [17] = target: Serine/threonine-protein kinase Nek6 (Homo sapiens) (UniProt Q9HC98); details: at 1 µM
# [18] = target: Serine/threonine-protein kinase Nek7 (Homo sapiens) (UniProt Q8TDX7); details: at 0.1 µM
# [19] = target: Serine/threonine-protein kinase Nek7 (Homo sapiens) (UniProt Q8TDX7); details: at 1 µM
# [20] = target: T7, Serine/threonine-protein kinase Nek9 (Homo sapiens) (UniProt Q8TD19); details: at 0.1 µM;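 further: reported value is the mean percent inhibition of NEK9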
# T7 sequence (whole entry): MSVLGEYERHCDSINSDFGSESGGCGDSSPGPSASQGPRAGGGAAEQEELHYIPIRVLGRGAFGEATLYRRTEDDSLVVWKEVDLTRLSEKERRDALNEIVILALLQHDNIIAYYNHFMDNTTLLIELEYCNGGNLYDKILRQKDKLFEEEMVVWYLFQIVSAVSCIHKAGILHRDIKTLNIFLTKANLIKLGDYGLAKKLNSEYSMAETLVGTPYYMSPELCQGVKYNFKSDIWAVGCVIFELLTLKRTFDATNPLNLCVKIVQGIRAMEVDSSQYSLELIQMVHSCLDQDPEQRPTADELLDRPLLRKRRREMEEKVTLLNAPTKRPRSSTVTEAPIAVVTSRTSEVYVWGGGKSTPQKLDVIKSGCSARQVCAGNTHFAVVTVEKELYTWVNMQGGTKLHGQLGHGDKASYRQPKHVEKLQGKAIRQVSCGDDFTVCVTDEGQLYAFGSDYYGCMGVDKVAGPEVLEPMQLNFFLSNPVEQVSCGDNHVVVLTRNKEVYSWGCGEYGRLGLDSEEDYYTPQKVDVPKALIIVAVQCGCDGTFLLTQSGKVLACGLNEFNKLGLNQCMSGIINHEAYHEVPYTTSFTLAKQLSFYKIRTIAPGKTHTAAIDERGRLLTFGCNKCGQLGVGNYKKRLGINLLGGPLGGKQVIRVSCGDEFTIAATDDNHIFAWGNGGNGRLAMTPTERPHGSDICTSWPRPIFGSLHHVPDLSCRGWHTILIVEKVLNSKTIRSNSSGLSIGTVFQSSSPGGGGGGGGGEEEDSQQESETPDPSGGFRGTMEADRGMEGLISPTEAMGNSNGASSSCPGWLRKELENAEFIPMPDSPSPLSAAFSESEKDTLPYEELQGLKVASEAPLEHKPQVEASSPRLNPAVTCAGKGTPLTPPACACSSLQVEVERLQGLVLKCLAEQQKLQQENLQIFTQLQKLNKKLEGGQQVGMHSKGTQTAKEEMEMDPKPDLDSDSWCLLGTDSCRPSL
# Serine/threonine-protein kinase Nek6 (Homo sapiens), sequence (Q9HC98 whole entry): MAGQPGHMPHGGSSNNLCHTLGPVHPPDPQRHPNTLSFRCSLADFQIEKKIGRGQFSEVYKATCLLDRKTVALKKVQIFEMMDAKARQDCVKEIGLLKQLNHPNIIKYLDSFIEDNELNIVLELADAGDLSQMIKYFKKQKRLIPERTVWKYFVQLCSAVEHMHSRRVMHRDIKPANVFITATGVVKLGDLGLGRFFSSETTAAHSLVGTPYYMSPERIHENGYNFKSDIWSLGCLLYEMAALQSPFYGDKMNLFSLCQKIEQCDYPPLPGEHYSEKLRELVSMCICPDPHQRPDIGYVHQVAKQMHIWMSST
# Casein kinase II subunit alpha (Homo sapiens), sequence (P68400 whole entry, looked up): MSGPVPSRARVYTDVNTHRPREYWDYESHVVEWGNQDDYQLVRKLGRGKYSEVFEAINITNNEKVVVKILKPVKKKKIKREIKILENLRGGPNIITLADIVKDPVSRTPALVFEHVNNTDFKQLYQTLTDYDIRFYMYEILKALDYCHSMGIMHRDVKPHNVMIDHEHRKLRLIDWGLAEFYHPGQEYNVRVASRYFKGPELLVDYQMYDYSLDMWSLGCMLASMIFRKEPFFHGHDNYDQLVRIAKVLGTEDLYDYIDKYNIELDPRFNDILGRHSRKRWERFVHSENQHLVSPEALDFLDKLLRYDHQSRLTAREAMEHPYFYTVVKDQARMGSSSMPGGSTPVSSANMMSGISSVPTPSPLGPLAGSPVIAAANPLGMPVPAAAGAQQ
# Serine/threonine-protein kinase Nek7 (Homo sapiens), sequence (Q8TDX7 whole entry, looked up): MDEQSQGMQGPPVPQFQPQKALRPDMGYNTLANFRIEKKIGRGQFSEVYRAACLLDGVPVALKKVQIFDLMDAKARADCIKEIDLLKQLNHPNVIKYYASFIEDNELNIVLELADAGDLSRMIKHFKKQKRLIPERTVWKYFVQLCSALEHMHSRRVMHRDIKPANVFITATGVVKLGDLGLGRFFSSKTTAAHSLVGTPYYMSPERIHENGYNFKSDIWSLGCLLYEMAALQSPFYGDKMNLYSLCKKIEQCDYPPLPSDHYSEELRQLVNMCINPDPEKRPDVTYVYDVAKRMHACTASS
# Sphingosine kinase 1 (Homo sapiens), sequence (Q9NYA1 whole entry): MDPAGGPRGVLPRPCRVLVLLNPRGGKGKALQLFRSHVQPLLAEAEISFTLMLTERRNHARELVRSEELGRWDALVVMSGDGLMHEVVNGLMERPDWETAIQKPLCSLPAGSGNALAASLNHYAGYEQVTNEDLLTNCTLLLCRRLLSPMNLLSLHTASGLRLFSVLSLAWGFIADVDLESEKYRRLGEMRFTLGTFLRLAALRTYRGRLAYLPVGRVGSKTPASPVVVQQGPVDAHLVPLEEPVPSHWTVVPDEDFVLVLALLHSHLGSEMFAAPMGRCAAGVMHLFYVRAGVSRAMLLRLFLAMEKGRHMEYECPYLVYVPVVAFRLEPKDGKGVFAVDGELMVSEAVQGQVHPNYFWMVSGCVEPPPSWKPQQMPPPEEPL
SMILES,inhibition [1],inhibition [2],inhibition [3],inhibition [4],inhibition [5],inhibition [6],inhibition [7],inhibition [8],inhibition [9],inhibition [10],inhibition [11],inhibition [12],inhibition [13],inhibition [14],inhibition [15],inhibition [16],inhibition [17],inhibition [18],inhibition [19],inhibition [20]
CC1=C(C(=O)Nc2ccc3[nH]ncc3c2)C(c2ccc(Cl)c(Cl)c2)CC(=O)N1 (stereo not given),-3.67%,-0.3%,-1.45%,2.1%,3.35%,5.09%,2.52%,3.16%,0.15%,0.83%,-0.94%,0.09%,-0.51%,1.92%,1.44%,-0.99%,-2.51%,2.34%,3.79%,7.85%
COc1cc(C)c(NC(=O)CN(C)C)cc1Nc1nc(Nc2cccc(F)c2C(N)=O)c2cc[nH]c2n1,-1.23%,-0.13%,-0.4%,7.08%,35.5%,0.92%,-6.41%,0.16%,-5.7%,1.27%,5.68%,1.77%,-0.24%,3.86%,3.95%,-0.84%,-0.26%,4.83%,9.65%,7.92%
